Most compounds without a hit are left out; they make up all but 4.2% or so of the library.
TCR activator: activates T cell receptor signaling; 330,000 tested, under 10 active; AID 504894; primary human leukocytes, anti-CD3, IL-2 HTRF, 48 h; Potency, µM (doses to about 9.22 µM), for the others: at the top dose activation of IL-2 secretion, hits mostly activators; note: % of control where 0% means no effect
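Primary human leukocytes incubated 48 hr with anti-CD3 beads plus compound, without co-stimulation. Secreted IL-2 measured by HTRF (europium cryptate/d2 anti-IL-2 pair, 320 nm excitation, 665 nm emission).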
ClpP mod: qHTS Assay for Activators of ClpP; purified B. subtilis ClpP, FRET peptide cleavage, 20 min; Potency, µM (top dose mostly 57.5 µM), without a hit: at the highest dose activity change, negative = active; 1.9% of 340,000 active; AID 651965, 2013; active = well fitted falling curve with a large enough effect; inconclusive = small, poorly fitted or top-dose-only effect; inactive = no such curve, though single readings can be large or run the other way; note: potency is the fitted concentration of half-maximal effect; the source files actives as falling curves though it sought activators and does not explain the sign; nearly all actives have a fitted effect of over 65% in size
Target sequence (P80244 whole entry, looked up): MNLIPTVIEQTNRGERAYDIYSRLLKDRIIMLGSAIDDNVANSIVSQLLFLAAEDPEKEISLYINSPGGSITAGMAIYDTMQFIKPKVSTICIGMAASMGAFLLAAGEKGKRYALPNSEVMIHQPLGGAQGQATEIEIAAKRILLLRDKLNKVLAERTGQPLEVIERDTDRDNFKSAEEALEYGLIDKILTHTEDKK
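Purified B. subtilis ClpP, 10 microg/mL final in Tris/HCl pH8 with KCl, BSA, glycerol and Tween-20, cleaved an Abz/nitrotyrosine-quenched decapeptide. Fluorescence (ex 320, em 430) was read at 0 and 20 min at room temperature. Delta was normalized to 5.8 microM ADEP and DMSO/no-enzyme controls.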
uPA generation: inhibitors of cell surface uPA generation; 0.31% of 330,000 active; Potency, µM (top dose mostly 38.3 µM), without a hit: top-dose activity change, negative = inhibition, actives largely listed as inhibitors; cell surface uPA generation assay, qHTS; active = well fitted inhibition curve with a large enough effect; inconclusive = small, poorly fitted or top-dose-only effect; inactive = no such curve, though single readings can be large or run the other way; tested in mouse RAW 264.7 cells; note: potency is the fitted concentration of half-maximal effect; % is set by controls: 0 for no effect and ±100 for the full control effect; nearly all actives have a fitted effect of over 55% in size
Sfp PPTase inh: blocks B. subtilis Sfp PPTase activity; Q9F4F7; Biochemical Sfp PPTase activity, qHTS; Potency, µM, without a hit: largest response in the series, negative = inhibition, most hits filed as inhibitors; 3.5% of 310,000 active; AID 1490;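 note: the enzyme is Sfp with the accession as filed and its product quenches rhodamine fluorescence; potency is the fitted concentration of half-maximal effect; 0% = enzyme reaction without inhibitor and -100% = no enzyme wells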
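Fluorescence-quenching assay: 15 nM Sfp-PPTase preincubated 15 min at room temperature with compound, then 5 uM rhodamine-CoA and 12.5 uM BHQ-2-labelled YbbR peptide added. Fluorescence (ex 525/em 598 nm) read at start and after 30 min; difference gives rate.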
Starred values were filed as active, the others as inactive; ? = inconclusive; · = no result shown; [ ] = remark or other dose. Unless noted, calls come from the whole dose curve; as a rule, active = well fitted curve in the direction sought with a large enough effect; inconclusive = small, poorly fitted or top-dose-only effect, or another doubt; inactive = no such curve, though single readings can be large; an effect the other way counts as inactive or inconclusive.

SMILES | TCR activator | ClpP mod | uPA generation | Sfp PPTase inh
CCC(=O)N1N=C(c2ccc(C)o2)CC1c1ccc(OC)cc1 (stereo not given) | 0.7% | -7.9% | -4.0% | -16.5%
CCOC(=O)C1CCCN(C(=O)C2(c3ccc(Cl)cc3)CCCC2)CC1 (stereo not given) | · | -1.8% | · | ·
O=C1Nc2ccccc2C(=O)N2CCC[C@@H]12 | · | · | · | 0.2%
Cc1nc2c(c(=O)n1CCC1=CCCCC1)c1nc3ccccc3nc1n2/N=C/c1ccco1 | -2.5% | -11.8% | 9.5% | -22.9%
O=C1c2ccccc2C(Nc2ccc(S(=O)(=O)N3CCCCC3)cc2)N1Cc1ccco1 (stereo not given) | 3.0% | -0.5% | -24.3% | 39.8µM*
COc1cccc(C(=O)NCC2CCCN(C(=O)Cc3cccc(C)c3)C2)c1OC (stereo not given) | · | -2.9% | · | ·
Fc1ccc(Nc2nc(SCc3ccc(Cl)cc3)nc3ccccc23)cc1 | · | 35.5µM* | · | ·
O=C1C2C3C=CC(C2C(=O)N1c1cccc(O)c1)C1C2C(=O)N(c4cccc(O)c4)C(=O)C2C31 (stereo not given) | 4.8% | 0.1% | 11.0% | 8.3%
CCc1ccc2[nH]c(=O)c(CN(CCN(CC)CC)C(=S)NCc3ccco3)cc2c1 | -3.8% | -19.5% | ? | 79.4µM*
N#Cc1c(N)n(CCNC(=O)c2ccc(Cl)cc2)c2nc3ccccc3nc12 | 0.3% | 3.16µM* | 8.9% | -2.2%
COc1ccc(OC)c(NC(=O)Cn2c(=O)n(Cc3ccco3)c(=O)c3cc(OC)c(OC)cc32)c1 | · | -8.6% | · | ·
CCCCCCCNS(=O)(=O)c1cccc2c(Cl)cccc12 | · | · | · | -2.4%
NS(=O)(=O)c1ccc(CCNC(=O)C2CCN(S(=O)(=O)c3ccccc3)CC2)cc1 | 6.4% | 28.2µM* | 3.1% | 6.1%
COc1ccc(NS(=O)(=O)c2cc(NC(=O)[C@@H](NC(=O)c3ccccc3)C(C)C)ccc2C)cc1 | 9.5%[46.1 µM] | 1.3% | 12.6µM* | 17.9%
COc1ccc2nc(Cl)c(/C=N/Nc3ccccn3)cc2c1 | 2.6% | · | -6.2% | 15.8µM*
Cc1ccc(C(=O)OCC(=O)Nc2cccc(S(=O)(=O)NC3=NCCCCC3)c2)c(C)c1 | 7.5% | -3.3% | 4.1% | 7.8%
O=C1c2ccccc2C(Nc2ccc(F)c(Cl)c2)N1Cc1ccco1 (stereo not given) | 5.0%[46.1 µM] | 2.0% | ? | 31.6µM*
Cc1ccccc1CN1CCN(C(=O)CC(C)C)CC1 | -3.2% | 1.0% | 4.1% | 79.4µM*
Cn1cnnc1SCC(=O)c1cc2ccccc2o1 | 1.1% | -1.2% | 19.9% | -6.2%
Nc1nc(NCc2ccc(Cl)cc2)c2[nH]cnc2n1 | · | -3.2% | · | ·
CC(=O)c1cccc(OC(=O)c2ccccc2)c1 | -1.8% | 14.1µM* | 7.5% | ·
Cc1ccc(C(=O)NC(=S)Nc2cccc3nsnc23)cc1 | 10.2% | 0.0% | 8.2% | 14.1µM*
COC(=O)c1ccc(CSc2cc(C)c3cccc(C)c3n2)o1 | -6.7% | -4.9% | 2.5% | 10µM*
COc1ccc(C)cc1NC(=O)CSc1nnc(-c2ccccn2)n1Cc1ccco1 | -3.8% | 3.9% | 0.6% | -21.7%
COc1ccc(C)cc1NC(=O)CSc1nnc(COc2ccc(Cl)cc2)n1Cc1ccco1 | 10.0% | 1.0% | -6.8% | ?
SMILES | TCR activator | ClpP mod | uPA generation | Sfp PPTase inh
O=C(Nc1cccc(C(F)(F)F)c1)c1cccnc1N1CCN(CCO)CC1 | -1.4% | -0.6% | 1.1% | 14.7%
Clc1cccc2c1Sc1ccccc1CC2N1CCNCC1 (stereo not given) | 9.8%[46.1 µM] | 0.4% | 5.4% | 56.2µM*
NC(=O)C1CCN(C(=O)CN(c2ccc3c(c2)OCCO3)S(=O)(=O)c2ccccc2)CC1 | 5.1% | -4.3% | -8.7% | ·
Cc1cc(C)cc(NC(=O)c2cc(C)nc3ccccc23)c1 | · | 0.3% | -1.6% | 14.1%
O=C(NNC(=S)Nc1ccccc1)NNC(=S)Nc1ccccc1 | -8.7% | · | 1.8% | 6.6%
Cc1ccc(CNC(=O)c2sc3nc(-c4ccc(F)cc4)ccc3c2N)cc1 | · | -16.7% | · | ·
COc1cccc(OCC(=O)NC2CC(=O)N(c3cccc(OC)c3)C2)c1 (stereo not given) | · | 1.8% | · | ·
O=C(N/N=C/c1ccco1)C(O)C(O)C(=O)N/N=C/c1ccco1 (stereo not given) | -2.4% | · | -4.4% | 22.4%
COCc1ccc(-c2c(-c3ccsc3)oc(=O)c3cc(OC)c(OC)cc23)cc1 | 1.1% | 31.6µM* | 3.4% | ·
O=C(CN1CCC(n2nnc3cc(F)ccc32)CC1)NCc1ccco1 | -8.2% | 0.0% | -0.6% | 56.2µM*
Cc1oc(-c2ccc(C(=O)Nc3ccc(F)cc3F)cc2)nc1COc1ccccc1 | · | -2.3% | · | ·
CC1(C)C(=O)N(CC(=O)Nc2ccc(OC(F)(F)F)cc2)c2ccccc21 | · | 1.8% | · | ·
CC(C)c1nnc(NC(=O)c2ccc3c(c2)OCO3)s1 | 1.8% | 1.1% | -8.6% | 5.4%
CN(CCc1ccccn1)C(=O)CC1C(=O)NCCN1Cc1ccc(-c2ccccc2)cc1 (stereo not given) | -4.7% | · | 4.1% | 50.1µM*
Cc1nonc1CN(C)C(=O)CC1C(=O)NCCN1Cc1c(F)cccc1Cl (stereo not given) | -0.2% | · | 3.9% | ?
CC(=O)N/C(=C/c1ccc2c(c1)OCO2)C(=O)NC(Cc1ccccc1)C(=O)O (stereo not given) | -4.2% | 31.6µM* | 4.4% | ·
O=C(Oc1cccc2c(O)cccc12)c1ccco1 | 2.3% | · | 1.0% | ·
CN(C(=O)CSc1nnc(Cc2cccs2)n1C1CC1)C1CCS(=O)(=O)C1 (stereo not given) | 2.3% | -3.9% | 10.2% | ·
CCOC(=O)c1sc(NC(=O)CSc2nc(C)cc(C)n2)c(C#N)c1C | 3.3% | -6.0% | -4.1% | -0.5%
CCOC(CNc1ncnc2sc(-c3ccccc3)cc12)OCC | -2.8% | 4.0% | -5.8% | -17.9%
Cc1cccc(N2C(=O)CC(Sc3nc(C)cc(C)n3)C2=O)c1 (stereo not given) | -18.5% | 4.5% | -0.6% | -2.2%
COC(=O)c1cccc(-c2ccc(C(c3c(C)[nH][nH]c3=O)c3c(C)[nH][nH]c3=O)o2)c1 | 0.1% | · | -4.8% | 8.91µM*
CCOc1cc2[nH]c(=O)n(CCCCC(=O)N3CCN(c4ccccc4)CC3)c(=O)c2cc1OCC | · | -11.4% | · | ·
CC(C)C(NS(=O)(=O)c1cccs1)C(=O)N1CCC(C(N)=O)CC1 (stereo not given) | -3.2% | -11.9% | 11.0% | ·
CCC(=O)NC1=C(Cl)C(=O)C(NC(=O)CC)=C(Cl)C1=O | 11.4% | 2.2% | 6.5% | 0.562µM*
SMILES | TCR activator | ClpP mod | uPA generation | Sfp PPTase inh
CCOc1ccc(C2NC(=O)C(C#N)=C(S)N2c2ccc(OC)cc2)cc1OC (stereo not given) | 8.3% | -3.4% | -3.1% | 28.2µM*
COc1ccc(-n2nc(C(=O)NCC(=O)NCCCN3CCOCC3)c3ccccc3c2=O)cc1OC | -5.8% | · | -3.7% | 21.2%
COC(=O)c1cc2sc(Cl)cc2n1Cc1nc(-c2ccccc2)oc1C | 2.8% | -1.1% | 6.0% | 79.4µM*
O=[N+]([O-])c1ccccc1SNc1ccccc1 | · | -2.2% | · | ·
COc1cccc(C(=O)Nc2ccc3c(cc2=O)[C@@H](NC(C)=O)CCc2cc(OC)c(OC)c(OC)c2-3)c1 | 3.7% | -2.6% | 10µM* | -11.3%
COc1ccc(NC(=O)c2ccc(-c3ccc(-c4noc(C)n4)cc3C)cc2)cc1OCCN(C)C | · | · | · | 79.4µM*
NC(=O)CC(NSc1ccccc1[N+](=O)[O-])C(=O)O (stereo not given) | 2.9% | -2.0% | 8.2% | 50.1µM*
